{"source": "PubChem BioAssay (NCATS)", "note": "Records with an inconclusive call do not appear. Activity calls are given as the source filed them. Calls come from the whole dose curve; as a rule, active = well fitted cell-killing curve with a large enough effect; inconclusive = small, poorly fitted or top-dose-only effect, or effect the other way; inactive = no such curve, though single readings can be large or run the other way. Note: nearly all actives have a fitted effect of over 35% in size. Potency is the fitted concentration of half-maximal effect.", "data": [{"assay": "Quantitative highthroughput screen to assess conditional lethalithy of SEM cells grown in Human Plasma-Like Medium with dialyzed fetal bovine serum (HPLM+ds) (AID 1963882)", "conditions": "SEM B-ALL cells in HPLM+ds, CellTiter-Glo viability, 48 h; series mostly up to 45.8 µM; viability: at the top concentration", "procedure,_shortened": "(§1)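 Each medium arm—HPLM with 10% dialyzed FBS, or RPMI1640 with 5 mM glucose and 10% untreated or dialyzed FBS—was screened against an 11-point, 3-fold compound titration for 48 h at 37 °C, with CellTiter-Glo luminescence as endpoint.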", "values": [{"smiles": "CCOC1OC(=O)C[C@H]1NC(=O)[C@@H]1CCCN1C(=O)[C@@H](NC(=O)c1ccc(N)c(Cl)c1)C(C)(C)C", "note": "(stereo partly specified)", "viability": "83.1% (inactive)"}, {"smiles": "Cc1cc(N2CCOCC2)cc2[nH]c(-c3c(NC[C@@H](O)c4cccc(Cl)c4)cc[nH]c3=O)nc12", "Potency": "1.48 µM (active)"}, {"smiles": "CNC(=O)c1cccc(-c2ccc3c(N4CCOC[C@H]4C)nc(N4CCOC[C@H]4C)nc3n2)c1", "Potency": "0.264 µM (active)"}, {"smiles": "Cc1[nH]c(C=C2C(=O)Nc3ccc(S(=O)(=O)N(C)c4cccc(Cl)c4)cc32)c(C)c1C(=O)N1CCN(C)CC1", "Potency": "13.2 µM (active)"}, {"smiles": "CNc1nc(-c2ccc3c(N)n[nH]c3c2)cc(N2C[C@@H](C(=O)NC3CCCCC3)CC[C@@H]2C)n1", "Potency": "16.6 µM (active)"}, {"smiles": "CCNC(=O)CCCC=CC[C@@H]1[C@H](C=CC(O)CCc2ccccc2)[C@@H](O)C[C@@H]1O", "note": "(stereo partly specified)", "viability": "94.7% (inactive)"}, {"smiles": "CON=C(C(=O)N[C@@H]1C(=O)N2C(C(=O)O)=C(CSC(=O)c3ccco3)CS[C@H]12)c1csc(N)n1", "viability": "93.6% (inactive)"}, {"smiles": "COc1cc(C(C)=O)ccc1OCCCN1CCC(c2noc3cc(F)ccc23)CC1", "viability": "71.6% (inactive)"}, {"smiles": "CCC(=C(c1ccc(O)cc1)c1ccc(OCCNC)cc1)c1ccccc1", "Potency": "13.2 µM (active)"}, {"smiles": "CCOC(=O)C1=C[C@]2(CC)CCCN3CCc4c(n1c1ccccc41)[C@@H]32", "viability": "74.3% (inactive)"}, {"smiles": "CC(C)(C)c1[nH]cnc1C=c1[nH]c(=O)c(=Cc2ccccc2)[nH]c1=O", "Potency": "0.0048 µM (active)"}, {"smiles": "CC(=O)Nc1sc2c(c1-c1nc3ccccc3s1)CNC2", "Potency": "18.7 µM (active)"}, {"smiles": "CC(=O)ON=C1C(c2c(O)[nH]c3cc(Br)ccc23)=Nc2ccccc21", "Potency": "1.18 µM (active)"}, {"smiles": "CCOc1ccccc1N=Nc1c(C)[nH]n(-c2nc(-c3ccccc3)cs2)c1=O", "Potency": "5.26 µM (active)"}, {"smiles": "CN[C@H]1[C@@H](O[C@@H]2[C@H](O[C@@H]3[C@@H](O)[C@@H](O)[C@@H](N=C(N)N)[C@@H](O)[C@@H]3N=C(N)N)O[C@H](C)[C@@]2(O)C=O)O[C@@H](CO)[C@@H](O)[C@H]1O", "viability": "95.5% [at 15.3 µM] (inactive)"}, {"smiles": "CC1(C)C(=O)N(CCN2CCC(C(=O)c3ccc(F)cc3)CC2)c2ccccc21", "viability": "86.3% (inactive)"}, {"smiles": "CC(C)OC(=O)[C@H](C)N[P@](=O)(OC[C@H]1O[C@@H](n2ccc(=O)[nH]c2=O)[C@](C)(F)[C@H]1O)Oc1ccccc1", "Potency": "4.69 µM (active)"}, {"smiles": "CO[C@@H]1[C@@H](O)[C@H](O)[C@@H](n2c3c(Cl)cccc3c3c4c(c5c6cccc(Cl)c6[nH]c5c32)C(=O)NC4=O)O[C@@H]1CO", "Potency": "0.59 µM (active)"}, {"smiles": "Cc1c[nH]c(C=C2C(=O)Nc3ccccc32)c1CCC(=O)O", "Potency": "0.833 µM (active)"}, {"smiles": "COc1ccc(-c2oc3cc(OC)ccc3c2C(=O)c2ccc(C#N)cc2)cc1", "viability": "101% (inactive)"}, {"smiles": "CC(C)N(CC[C@H](c1ccccc1)c1cc(CO)ccc1O)C(C)C", "viability": "85.8% (inactive)"}, {"smiles": "COc1nccc(-c2c(-c3ccc(F)cc3)ncn2C2CCNCC2)n1", "viability": "90.4% (inactive)"}, {"smiles": "COc1cc2nc(N(C)CCCNC(=O)C3CCCO3)nc(N)c2cc1OC", "note": "(stereo unspecified)", "viability": "94.2% (inactive)"}, {"smiles": "N#Cc1ccc(COC[C@H]2O[C@@H](n3c(NCc4ccc(Cl)c(Cl)c4)nc4c(N)ncnc43)[C@@H](O)[C@@H]2O)cc1", "viability": "87.4% (inactive)"}]}, {"assay": "Quantitative highthroughput screen to assess conditional lethalithy of SEM cells grown in RPMI1640 with unreated serum (RPMI+s) (AID 1963883)", "conditions": "SEM B-ALL cells, CellTiter-Glo viability, 48 h; series mostly up to 45.8 µM; viability: at the top concentration", "procedure,_shortened": "as §1", "values": [{"smiles": "CCOC1OC(=O)C[C@H]1NC(=O)[C@@H]1CCCN1C(=O)[C@@H](NC(=O)c1ccc(N)c(Cl)c1)C(C)(C)C", "note": "(stereo partly specified)", "viability": "87.7% (inactive)"}, {"smiles": "Cc1cc(N2CCOCC2)cc2[nH]c(-c3c(NC[C@@H](O)c4cccc(Cl)c4)cc[nH]c3=O)nc12", "Potency": "1.66 µM (active)"}, {"smiles": "CNC(=O)c1cccc(-c2ccc3c(N4CCOC[C@H]4C)nc(N4CCOC[C@H]4C)nc3n2)c1", "Potency": "2.64 µM (active)"}, {"smiles": "COc1cc(OC)c(C=CS(=O)(=O)Cc2ccc(OC)c(NCC(=O)O)c2)c(OC)c1", "Potency": "0.209 µM (active)"}, {"smiles": "Cc1[nH]c(C=C2C(=O)Nc3ccc(S(=O)(=O)N(C)c4cccc(Cl)c4)cc32)c(C)c1C(=O)N1CCN(C)CC1", "Potency": "11.8 µM (active)"}, {"smiles": "CNc1nc(-c2ccc3c(N)n[nH]c3c2)cc(N2C[C@@H](C(=O)NC3CCCCC3)CC[C@@H]2C)n1", "Potency": "16.6 µM (active)"}, {"smiles": "CCNC(=O)CCCC=CC[C@@H]1[C@H](C=CC(O)CCc2ccccc2)[C@@H](O)C[C@@H]1O", "note": "(stereo partly specified)", "viability": "105% (inactive)"}, {"smiles": "CON=C(C(=O)N[C@@H]1C(=O)N2C(C(=O)O)=C(CSC(=O)c3ccco3)CS[C@H]12)c1csc(N)n1", "viability": "109% (inactive)"}, {"smiles": "COc1cc(C(C)=O)ccc1OCCCN1CCC(c2noc3cc(F)ccc23)CC1", "viability": "79.3% (inactive)"}, {"smiles": "CCC(=C(c1ccc(O)cc1)c1ccc(OCCNC)cc1)c1ccccc1", "Potency": "7.43 µM (active)"}, {"smiles": "O=C(O)C=Cc1ccc(O)c(O)c1", "Potency": "13.2 µM (active)"}, {"smiles": "CCCCCN=C(N)NN=Cc1c[nH]c2ccc(OC)cc12", "Potency": "11.8 µM (active)"}, {"smiles": "CC(C)(C)c1[nH]cnc1C=c1[nH]c(=O)c(=Cc2ccccc2)[nH]c1=O", "Potency": "0.0061 µM (active)"}, {"smiles": "O=c1[nH]c(=O)n([C@H]2C[C@@H](O)[C@@H](CO)O2)cc1F", "Potency": "2.35 µM (active)"}, {"smiles": "CCOc1ccccc1N=Nc1c(C)[nH]n(-c2nc(-c3ccccc3)cs2)c1=O", "Potency": "6.62 µM (active)"}, {"smiles": "COC(=O)[C@H](c1ccccc1Cl)N1CCc2sccc2C1", "viability": "105% (inactive)"}, {"smiles": "COC(=O)C=CC(=O)OC", "Potency": "1.32 µM (active)"}, {"smiles": "CN[C@H]1[C@@H](O[C@@H]2[C@H](O[C@@H]3[C@@H](O)[C@@H](O)[C@@H](N=C(N)N)[C@@H](O)[C@@H]3N=C(N)N)O[C@H](C)[C@@]2(O)C=O)O[C@@H](CO)[C@@H](O)[C@H]1O", "viability": "106% [at 15.3 µM] (inactive)"}, {"smiles": "CC(C)OC(=O)[C@H](C)N[P@](=O)(OC[C@H]1O[C@@H](n2ccc(=O)[nH]c2=O)[C@](C)(F)[C@H]1O)Oc1ccccc1", "Potency": "6.62 µM (active)"}, {"smiles": "O=c1[nH]c(=O)n([C@H]2C[C@@H](O)[C@@H](CO)O2)cc1C(F)(F)F", "Potency": "9.35 µM (active)"}, {"smiles": "CO[C@@H]1[C@@H](O)[C@H](O)[C@@H](n2c3c(Cl)cccc3c3c4c(c5c6cccc(Cl)c6[nH]c5c32)C(=O)NC4=O)O[C@@H]1CO", "Potency": "0.235 µM (active)"}, {"smiles": "COc1ccc(-c2oc3cc(OC)ccc3c2C(=O)c2ccc(C#N)cc2)cc1", "viability": "102% (inactive)"}, {"smiles": "CC(C)N(CC[C@H](c1ccccc1)c1cc(CO)ccc1O)C(C)C", "viability": "93.2% (inactive)"}, {"smiles": "COc1ccc2cc3[n+](cc2c1OC)CCc1cc2c(cc1-3)OCO2", "Potency": "20.9 µM (active)"}, {"smiles": "COc1cc2c(cc1OC)[C@@H]1Cc3ccc(OC)c(OC)c3CN1CC2", "viability": "86% (inactive)"}, {"smiles": "COc1cc(CNC(=O)CCCCC=CC(C)C)ccc1O", "Potency": "0.526 µM (active)"}, {"smiles": "COc1cc2nc(N(C)CCCNC(=O)C3CCCO3)nc(N)c2cc1OC", "note": "(stereo unspecified)", "viability": "74.1% (inactive)"}]}]}
